Results taken from PubChem BioAssay AID504773 (Broad Institute, 2011).
Measured potencies and affinities stand elsewhere. The source made the active and inactive calls.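 How the source made its calls: active means polarization signal falls with dose and the fitted half-maximal concentration is at or below ten times the sample's top valid dose; inconclusive means flat curve at 30 to 70% inhibition, or poor fit; inactive means signal rises, flat within 30%, or potency beyond limit.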

Molecular target: Golgi-associated PDZ and coiled-coil motif-containing protein (Homo sapiens) (UniProt Q9HD26)
Assay: CAL PDZ peptide-binding inhibitors, dose response, biochemical, fluorescence polarization, Cerulean-tagged CAL PDZ, cherry-picks (AID 504773)

CC(=O)N1N=C(c2ccccc2)CC1c1ccccc1 (stereo not drawn)
outcome: inactive

COC(=O)c1ccc(CNC(=O)COC(=O)c2cc(Cl)nc(Cl)c2)cc1
outcome: inactive

CC(C)OCCCNC(=O)C1CC(=O)N(CCc2ccc(F)cc2)C1 (stereo not drawn)
outcome: inactive

COc1ccc(S(=O)(=O)N2CCOCC2)cc1NC(=O)CN1CCCCCC1
outcome: inactive

O=C(c1cccc(Oc2c(Cl)cccc2[N+](=O)[O-])c1)N1CCOCC1
outcome: inactive

CCOC(=O)C1(Cc2cccc(Cl)c2)CCCN(C(=O)c2cccc(C)n2)C1 (stereo not drawn)
outcome: inactive

Cc1ccc(SCC(=O)NCc2ccc(F)cc2)cc1
outcome: inactive

C[n+]1ccc(C(=O)Nc2ccccc2Cl)cc1
outcome: inactive
